“And” between values parts separate entries of the source, which are not always exact repeats. Identical values can stand only once. Records with an inconclusive call do not appear. The source made the active and inactive calls. Calls come from the whole dose curve; as a rule, active = well fitted inhibition curve with a large enough effect; inconclusive = small, poorly fitted or top-dose-only effect; inactive = flat fitted curve, though single readings scatter. Positions of bridges follow the written chain, without caps; N, C: chain ends. Non-standard residues stand in square brackets, D forms with d. Residues, ends and D or L forms follow the SMILES beside them. ξ: configuration not given here. *: point of attachment. Octanoyl(6-Me) = CCC(C)CCCCC(=O)*; ξThr(3R) = C[C@@H](O)C(N)C(=O)O; dDab = NCC[C@@H](N)C(=O)O; Dab = NCC[C@H](N)C(=O)O
Assay: Primary qHTS for inhibitors of nuclear receptor binding SET domain protein 2 (NSD2) in an isogenic RCH-ACV NSD2 p.E1099K mutant (9B) (AID 1645876); note: nearly all actives have a fitted effect of over 70% in size
Details: RCH-ACV (leukaemia line) NSD2 E1099K (9B) viability, CellTiter-Glo, 72 h; series mostly up to 44.9 µM
Potency is the fitted concentration of half-maximal effect.

| SMILES | Potency |
| --- | --- |
| C[C@H](CCC(=O)O)[C@H]1CCC2C3C[C@H](O)[C@@H]4C[C@H](O)CC[C@]4(C)C3CC[C@@]21C (some centres not stated) | inactive |
| c1coc(CNc2ncnc3nc[nH]c23)c1 | inactive |
| NC(=O)c1cccc(-c2cccc(OC(=O)NC3CCCCC3)c2)c1 | inactive |
| Cc1cn([C@@H]2O[C@H](CO)[C@@H](O)[C@H]2F)c(=O)[nH]c1=O | inactive |
| C[C@H](O)[C@@H]1C(=O)N2C(C(=O)O)=C(S[C@@H]3CN[C@H](CNS(N)(=O)=O)C3)[C@@H](C)[C@@H]12 | inactive |
| CCc1nc(-c2cccc(C)c2)c(-c2ccnc(NC(=O)c3ccccc3)c2)s1 | 20.5 µM (active) |
| CC(O)(C#Cc1ccc2c(c1)N(c1nc(N)ncc1Cl)CC2)c1nccs1 (configuration not stated) | 13.2 µM (active) |
| COc1cc([C@@H]2c3cc4c(cc3[C@H](O)[C@H]3COC(=O)[C@@H]23)OCO4)cc(OC)c1OC | 0.662 µM (active) |
| CC(C)Oc1ccc(C(=O)N[C@H](CNC(=O)CN(C)C)Cc2ccc(-c3cn4cccc([C@H](C)O)c4n3)cc2)cc1Cl | 0.059 µM (active) |
| Cc1ccc(O)c(C(CCN(C(C)C)C(C)C)c2ccccc2)c1 (configuration not stated) | inactive |
| O=C1NC(O)CCN1[C@@H]1O[C@H](CO)[C@H](O)[C@H]1O (some centres not stated) | inactive |
| CS(=O)(=O)N1CCc2c(-c3cnc(N)nc3)nc(N3CCOCC3)nc21 | 920 nM (active) and 468 nM (active) |
| CN(C)CC(=O)N1CCC(c2ccc(NC(=O)c3ncc(C#N)[nH]3)c(C3=CCCCC3)c2)CC1 | 5.8 µM (active) and 11.8 µM (active) |
| COc1ccc(S(=O)(=O)Nc2cccnc2Nc2ccc(O)cc2)cc1 | 9.34 µM (active) |
| CCCCCCCN(CC)CCCC(O)c1ccc(NS(C)(=O)=O)cc1 (configuration not stated) | inactive |
| CCNC(=O)c1cc2c(-c3cc(OCCN4CCCC4)c(Cl)cc3Cl)nc(N)nc2s1 | 0.512 µM (active) |

| SMILES | Potency |
| --- | --- |
| CC(C)C[C@H](NC(=O)CNC(=O)c1cc(Cl)ccc1Cl)B1OC(=O)CC(CC(=O)O)(C(=O)O)O1 (some centres not stated) | 0.186 µM (active) |
| CCC(C(=O)O)C1CCC(C)C(C(C)C(O)C(C)C(=O)C(CC)C2OC3(C=CC(O)[C@@]4(CC[C@](C)(C5CC[C@@](O)(CC)C(C)O5)O4)O3)C(C)CC2C)O1 (some centres not stated) | 0.468 µM (active) |
| CN1C(C(=O)Nc2ccccn2)=C(O)c2sc(Cl)cc2S1(=O)=O | inactive |
| Nc1nc(N)c2nc(-c3cccc(O)c3)c(-c3cccc(O)c3)nc2n1 | 16.4 µM (active) and 18.6 µM (active) |
| CCCCCCCCc1ccc(CCC(N)(CO)CO)cc1 | 8.33 µM (active) |
| CCC(C)CCCCC(=O)N[C@@H](CCN)C(=O)NC(C(=O)N[C@H](CCN)C(=O)N[C@@H]1CCNC(=O)C([C@@H](C)O)NC(=O)[C@@H](CCN)NC(=O)[C@@H](CCN)NC(=O)[C@@H](CC(C)C)NC(=O)[C@H](Cc2ccccc2)NC(=O)[C@H](CCN)NC1=O)[C@@H](C)O (stereo partly drawn) ({Octanoyl(6-Me)}-[Dab][ξThr(3R)][dDab][dDab][Dab]F[dL][dDab][dDab][ξThr(3R)]; lactam 4-C) | inactive |
| COc1ccc([C@@H]2CNC(=O)C2)cc1OC1CCCC1 | inactive |
| O=C(O)CCCCC(CCSCc1ccccc1)SCc1ccccc1 (configuration not stated) | inactive |
| Cc1cc(Nc2ncc3c(n2)N(C)C(=O)N(c2cc(NC(=O)c4cccc(C(F)(F)F)c4)ccc2C)C3)n(C)n1 | 0.132 µM (active) |
| CCOc1cc2c(c(F)c1OCC)C(=N)N(CC(=O)c1cc(N3CCOCC3)c(OC)c(C(C)(C)C)c1)C2 | 23 µM (active) |
| C[C@@H](Cc1cc2c(c(C(N)=O)c1)N(CCCO)CC2)NCCOc1ccccc1OCC(F)(F)F | inactive |
| O=S(=O)(O)CCSSCCS(=O)(=O)O | inactive |
| O=C(O)CCCCCC(=O)NN=C1CCCC1 | inactive |
| CC(C)NC[C@@H](C(=O)N1CCN(c2ncnc3c2[C@H](C)C[C@H]3O)CC1)c1ccc(Cl)cc1 | 1.66 µM (active) |
| C=CC(=O)N1CCc2ccc(-n3c(=O)ccc4cnc5ccc(-c6cnn(C)c6)cc5c43)cc21 | 0.363 µM (active) |
| c1ccc(CNc2nc(NCc3ccccc3)c3ccccc3n2)cc1 | 5.9 µM (active) |

From PubChem BioAssay (NCATS)
